# Reference: PubChem BioAssay AID865 (The Scripps Research Institute Molecular Screening Center, 2007)
# The other results are listed elsewhere or left out. The source made the active and inactive calls.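 Rule for the calls: active = activation above the screen-wide mean activation plus 3 SD (cut at about 8% in these data); inactive = the rest.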
# Experiment: nonspecific BLA reporter activation – CHO NFAT-bla cells, FRET readout, counter-screen for GALR2 agonist project, confirmation (AID 865);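 note: 0% = DMSO with PBS wells and 100% = thapsigargin positive control wells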
# Details: beta-lactamase FRET activation, at 5.6 µM, hits give high values
row,Structure (SMILES),activation
1,O=C1COc2ccc(NC(=O)N3CCN(c4ccc(F)cc4)CC3)cc2N1,-0.56% (inactive)
2,OC(COc1cccc2ccccc12)CN1CCN(c2ccccn2)CC1 (stereo unspecified),0.34% (inactive)
3,COc1ccc(C(=O)CN2C(=O)NC(C)(c3ccc(C)cc3)C2=O)cc1OC (stereo unspecified),-1.81% (inactive)
4,CCCOc1ccc(C(=O)C(CCC(CNCC)C(=O)c2ccc(OCCC)cc2)CNCC)cc1 (stereo unspecified),0.75% (inactive)
5,CCOc1ccc2nc(Nc3nc4ccc(NC(C)=O)cc4s3)sc2c1,59.5% (active)
6,Cc1csc(NC(=O)c2ccc(-c3ccc(Cl)cc3Cl)o2)n1,0.5% (inactive)
7,O=[N+]([O-])c1ccccc1SNc1ccccn1,-1.98% (inactive)
8,Cc1ccc(CCC(=O)Nc2ncc(Cc3cc(Cl)ccc3Cl)s2)o1,13.5% (active)
9,COc1ccccc1N1N=C(c2cccs2)CC1c1ccccc1 (stereo unspecified),6.25% (inactive)
10,COc1cc(SC#N)ccc1N=Cc1c(C)[nH]n(-c2ccc(C)cc2)c1=O,9.72% (active)
11,Cn1c(=O)oc2cc(S(=O)(=O)N3CCC(C(=O)Nc4ccc(OC(F)(F)F)cc4)CC3)ccc21,1.18% (inactive)
12,CC(=O)N(Cc1cccs1)C1CCOC(C)(C)C1 (stereo unspecified),-3.67% (inactive)
13,COc1ccc(Nc2oc(-c3ccccc3Cl)nc2C#N)cc1,-0.84% (inactive)
14,CCN(C(=O)CSc1ncn[nH]1)c1cccc2ccccc12,-1.97% (inactive)
15,C=CCn1c(Oc2ccc(C(=O)OC)cc2)nc2c1c(=O)n(C)c(=O)n2C,-0.9% (inactive)
16,Fc1ccc(N2N=C(c3cccs3)CC2c2ccco2)c(F)c1 (stereo unspecified),0.42% (inactive)
17,CC(=O)Oc1ccc(C(C)=O)c2c1OCCO2,-1.79% (inactive)
18,CCOc1ccc(C(O)Cn2c(=N)n(CCN3CCCCC3)c3ccccc32)cc1 (stereo unspecified),-2.38% (inactive)
19,CC1(C)CC(=O)C=C(NCCN2CCNCC2)C1,-2.3% (inactive)
20,C=CCN(CC=C)S(=O)(=O)c1ccc(C(=O)Nc2nc3c(s2)CCc2ccccc2-3)cc1,1.61% (inactive)
21,Cc1ccc(Cc2c(C)nc3nc(SCC(=O)NCCN4CCOCC4)nn3c2C)cc1,-0.81% (inactive)
22,COCCN(CCOC)S(=O)(=O)c1ccc(C(=O)Nc2nc3c(s2)CCc2ccccc2-3)cc1,2.54% (inactive)
23,O=c1oc2cc(O)ccc2cc1-c1ccc(F)cc1,7.16% (inactive)
24,O=C(NC(=S)Nc1ccc(NC(=O)c2cccs2)cc1)c1ccc([N+](=O)[O-])cc1,-1.18% (inactive)
25,COC(=O)c1ccc(NC(=O)C(C)N2C(=O)c3ccccc3C2=O)cc1 (stereo unspecified),-1.44% (inactive)
26,CC/C(C)=N/Nc1nc2sc3c(c2c(=O)[nH]1)CC(C)(C)OC3,-1.22% (inactive)
